# Compounds without any hit were thinned out: in the full panel of roughly 83,000, 20% have a hit.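 Interpretation: 100, growth as untreated; towards 0, rising growth inhibition; 0, no net growth; 0 to -100, cell death. Compounds scoring below 10 were considered active.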 Unmarked numbers belong to inactive results. Active and inactive are the calls of the source.
# Assays:
# Test in all cases: NCI-60 one-dose screen, 48 h (100 = growth as untreated, 0 = no growth, -100 = all killed)
# NCI-H23 lung = conditions: 10 µM unless noted
# NCI-H226 lung = conditions: 10 µM unless noted
# NCI-H322M lung = conditions: 10 µM unless noted
# NCI-H460 lung = conditions: 10 µM unless noted
# HOP-92 NSCLC = conditions: 10 µM
# NCI-H522 lung = conditions: 10 µM
# A549/ATCC NSCLC = conditions: 10 µM unless noted
# 786-0 renal = conditions: 10 µM unless noted
# COLO 205 colon = conditions: 10 µM unless noted
# DU-145 prostate = conditions: 10 µM unless noted
# K-562 leukemia = conditions: 10 µM unless noted
# MDA-MB-231 breast = conditions: 10 µM unless noted
# RXF 393 renal = conditions: 10 µM unless noted
# SF-268 CNS = conditions: 10 µM unless noted
# SF-295 CNS = conditions: 10 µM unless noted
# SF-539 CNS = conditions: 10 µM unless noted
# UACC-257 melanoma = conditions: 10 µM unless noted
# M14 melanoma = conditions: 10 µM unless noted
# MALME-3M melanoma = conditions: 10 µM unless noted
SMILES,growth (NCI-H23 lung),growth (NCI-H226 lung),growth (NCI-H322M lung),growth (NCI-H460 lung),growth (HOP-92 NSCLC),growth (NCI-H522 lung),growth (A549/ATCC NSCLC),growth (786-0 renal),growth (COLO 205 colon),growth (DU-145 prostate),growth (K-562 leukemia),growth (MDA-MB-231 breast),growth (RXF 393 renal),growth (SF-268 CNS),growth (SF-295 CNS),growth (SF-539 CNS),growth (UACC-257 melanoma),growth (M14 melanoma),growth (MALME-3M melanoma)
CCOC(=O)C1=NN(c2ccccc2)C2=NC(=O)/C(=C\c3cn(-c4ccccc4)nc3-c3cc4ccccc4o3)C(=O)N12,95.4%,84.7%,89.6%,97%,63.5%,89.5%,96.8%,99.9%,109%,109%,74.9%,78.7%,124%,105%,108%,114%,102%,101%,
CCCCCSc1ccc2nc(NC(=O)OCCC)sc2c1,25.5%,30.1%,50%,13.9%,36.3%,29.4%,46.4%,31.1%,,43.2%,19%,43.3%,28.8%,55.2%,19.9%,-24.7% (active),63.1%,23.1%,62.5%
O=S(=O)(O)c1ccc2c(c1)Sc1cc(S(=O)(=O)O)ccc1O2,109%,118%,118%,118%,98.5%,107%,99.5%,108%,111%,116%,100%,101%,116%,112%,103%,117%,108%,107%,
O=c1oc2ccc3ccccc3c2cc1-c1ccnc2[nH]c(=S)[nH]c(=O)c12,94.7%,94.5%,92.9%,103%,88.3%,88%,97%,97.5%,111%,106%,93.4%,87.4%,118%,98.7%,101%,103%,98.9%,105%,

# Reference: PubChem BioAssay (NCI)
